# Tested on: T1, JNK3
# T1 construct: gene MAPK10
# Conditions: concentration: 1 μM, replicates: in singlicate; n = 1
# 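Note: KINOMEscan kinase panel screen.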
row,SMILES,%Inh [%]
1,COc1ccc(Nc2nccc(N3CCC(NC(=O)Nc4cccc(OC)c4)C3)n2)cc1 (stereo not drawn) [GSK1379742],0
2,Cc1ccc(C)c(NC(=O)NC2CCN(c3ccnc(Nc4ccc(F)cc4)n3)C2)c1 (stereo not drawn) [GSK1379720],0
3,c1ccc(-c2n[nH]cc2Nc2ccnc3ccccc23)nc1 [GW694077],90
4,COc1cc(Nc2nccc(N3CCC(NC(=O)Nc4cccc(C(C)=O)c4)C3)n2)cc(OC)c1OC (stereo not drawn) [GSK1379753],49
5,O=C(Nc1cccc(-c2nn3ncccc3c2-c2ccnc(Nc3ccccc3)n2)c1)c1c(F)cccc1F [GSK198271],21
6,c1ccc(-c2cnc3nccnn23)cc1 [AH20685],4
7,Cl.c1ccc(-c2ccc3c(Nc4ccc5[nH]ncc5c4)ccnc3c2)nc1 [GW440137],15
8,Fc1ccc(-c2ncn(C3CCNCC3)c2-c2ccnc(Oc3ccc(-c4ccccc4)cc3)n2)cc1 [SB-245391],46
9,Clc1ccc(-c2nn3ncccc3c2-c2ccnc(Nc3ccc4c(c3)OCCO4)n2)cc1 [GW829116],100
10,Cc1ccc(F)c(C(=O)Nc2cccc(-c3nn4ccccc4c3-c3ccnc(Nc4cccc(F)c4)n3)c2)c1F [GSK361061],25
11,CNC(=O)c1ccccc1Nc1nc(Nc2ccc(N3CCOCC3)cc2)ncc1Cl.Cl [GSK1576028],100
12,Cc1cccc(Nc2nc(N[C@H]3CCNC3)ncc2C(N)=O)c1.Cl [GSK2197149],34
13,CCn1c(-c2nonc2N)nc2c(C#CC(C)(C)O)nc(OC[C@H](N)c3ccccc3)cc21 [GSK943949],0
14,COc1cc(Nc2ncc3c(C)nc(-c4cc5ccccc5[nH]4)n3n2)cc(OC)c1OC [GW869516],0
15,Cl.NC(=O)c1cccc(Nc2nccc(Nc3ccc(Oc4c(Cl)cccc4Cl)c(Cl)c3)n2)c1 [GW659009],1
16,Cl.c1ccc(-c2ccc3c(Nc4ccc5[nH]ccc5c4)ccnc3c2)nc1 [GW440138],2
17,CN1CCN(CCCNc2nccc(-c3c(-c4ccc(F)cc4)nn4cc(C(F)(F)F)ccc34)n2)CC1 [GW621581],91.9

row,SMILES,%Inh [%]
1,O=C(Nc1n[nH]c2cc(-c3ccoc3)ccc12)C1CC1 [SB-738481],6
2,COc1cccc(C2=C(Nc3ccc(Cl)c(C(=O)O)c3)C(=O)NC2=O)c1 [SB-390769],45
3,COc1cccc(-c2ccc3c(NC(=O)C4CC4)n[nH]c3n2)c1 [SB-710903],5
4,COc1cccc(NC(=O)NC2CCN(c3ccnc(Nc4cc(OC)c(OC)c(OC)c4)n3)C2)c1 (stereo not drawn) [GSK1379763],39
5,CN(C)S(=O)(=O)c1cc(-c2ccc3nccc(-c4cccc(S(N)(=O)=O)c4)c3c2)cnc1N [GSK1669921],0
6,Cn1cc(-c2ccc3c(c2)CCN3C(=O)Cc2cccc(F)c2)c2c(N)ncnc21 [GSK2603358],3
7,COc1ccc(CNC(=O)NC2CCN(c3ccnc(Nc4ccc(F)cc4)n3)CC2)cc1 [GSK1379788],0
8,O=C(Nc1cccc(-c2nn3ccccc3c2-c2ccnc(Nc3cccc(F)c3)n2)c1)c1c(F)ccc(F)c1Cl [GSK357952],19
9,Cl.Cl.NCC(NCc1ccc(-c2ccnc3[nH]ccc23)s1)c1ccccc1 (stereo not drawn) [GSK1321565],4
10,CCc1ccc(-c2ccc3c(c2)-c2c(cnn2C)S(=O)(=O)N3C)cc1,0
11,O=C(O)C(F)(F)F.O=C(O)C(F)(F)F.O=c1[nH]ccc2nc(N[C@@H]3CCCNC3)nc(Nc3ccc(S(=O)(=O)N4CCOCC4)cc3)c12 [GSK2177277],98.6
12,Cc1occc1-c1ncc(OC[C@@H](N)Cc2c[nH]c3ccccc23)cc1-c1ccc2[nH]nc(C)c2c1.O=C(O)C(F)(F)F [GSK682037],12
13,COCCOCCOc1cc2ncc3c4ccc(C#N)cc4[nH]c3c2cc1OC,0
14,CN(C)Cc1ccc(-c2ccc3c(Nc4ccc(Oc5ccccn5)cc4)ccnc3c2)o1 [GW567148],0
15,Cc1ccc(C(=O)N2CC[C@@H](O)C2)cc1-n1c(C)cc(OCc2ccc(F)cc2F)c(Br)c1=O,0
16,Cn1cc(-c2[nH]c3cc(NC(=O)[C@H](N)C4CCCCC4)cc4c3c2C=NNC4=O)cn1,0

# From publication PMC5540273 (PLoS ONE, 2017)
